Assays:
[1] = target: T1, ETS1 (UniProt P14921); assay: ETS1 binding intensity (PBM fluorescence), ETS1 alone (arbitrary fluorescence units); higher = stronger binding; conditions: ETS1 concentration 1 nM; RUNX1 concentration 0 nM
T1 sequence: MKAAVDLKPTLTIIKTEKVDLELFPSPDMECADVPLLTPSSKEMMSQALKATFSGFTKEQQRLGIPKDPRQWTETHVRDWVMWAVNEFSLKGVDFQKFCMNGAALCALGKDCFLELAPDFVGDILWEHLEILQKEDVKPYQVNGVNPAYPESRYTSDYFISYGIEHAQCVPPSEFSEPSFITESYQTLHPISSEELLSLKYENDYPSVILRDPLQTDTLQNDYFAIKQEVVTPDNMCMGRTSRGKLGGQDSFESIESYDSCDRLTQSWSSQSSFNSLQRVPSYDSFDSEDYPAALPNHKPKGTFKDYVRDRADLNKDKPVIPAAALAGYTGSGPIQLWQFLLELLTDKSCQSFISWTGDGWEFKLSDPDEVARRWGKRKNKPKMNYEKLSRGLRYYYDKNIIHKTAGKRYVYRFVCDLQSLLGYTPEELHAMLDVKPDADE

[2] = target: RUNX1 (UniProt Q01196); assay: RUNX1 binding intensity (PBM fluorescence), RUNX1 alone (arbitrary fluorescence units); higher = stronger binding; conditions: RUNX1 concentration 2 nM; ETS1 concentration 0 nM
Sequence of RUNX1 (Q01196 whole entry): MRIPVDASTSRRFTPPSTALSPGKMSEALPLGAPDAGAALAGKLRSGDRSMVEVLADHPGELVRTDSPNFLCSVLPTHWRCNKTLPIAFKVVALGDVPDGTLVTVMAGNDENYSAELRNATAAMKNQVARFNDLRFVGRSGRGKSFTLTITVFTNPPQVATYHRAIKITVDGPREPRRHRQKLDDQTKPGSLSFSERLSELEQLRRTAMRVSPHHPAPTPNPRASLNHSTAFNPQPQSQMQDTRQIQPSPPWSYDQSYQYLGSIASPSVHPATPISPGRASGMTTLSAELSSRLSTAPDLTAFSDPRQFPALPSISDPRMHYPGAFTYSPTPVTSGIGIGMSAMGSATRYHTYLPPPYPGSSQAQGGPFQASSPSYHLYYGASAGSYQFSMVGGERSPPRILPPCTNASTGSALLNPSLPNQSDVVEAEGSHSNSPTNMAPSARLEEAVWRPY
Protocol: (§1)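 Cooperative gcPBM on 36-bp genomic probes with neighbouring ETS1 and RUNX1 sites. Recombinant human RUNX1 (2 nM) was incubated alone or with ETS1 (25 nM) and detected with anti-RUNX1 antibody plus Alexa488 secondary. Values are medians over 4 replicate spots; the RUNX1+ETS1 data were normalised to the RUNX1-only data. The probes sit in constant array flanks that are not printed.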

[3] = target: RUNX1 (UniProt Q01196); assay: RUNX1 binding intensity (PBM fluorescence) in presence of ETS1, normalised to RUNX1-only experiment (arbitrary fluorescence units); higher = stronger binding; conditions: RUNX1 concentration 2 nM; ETS1 concentration 25 nM
Protocol: as §1

[4] = target: T1, ETS1; assay: ETS1 binding intensity (PBM fluorescence) in presence of RUNX1, normalised to ETS1-only experiment (arbitrary fluorescence units); higher = stronger binding; conditions: ETS1 concentration 1 nM; RUNX1 concentration 25 nM
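Wherever RUNX1 binding intensity (PBM fluorescence) in presence of ETS1, normalised to RUNX1-only experiment is given: Full-length recombinant human ETS1 or RUNX1 bound to double-stranded 36-bp genomic probes on microarrays, detected by protein-specific primary antibody and Alexa488 secondary, spot fluorescence as median of four replicate spots.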
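Wherever RUNX1 binding intensity (PBM fluorescence), RUNX1 alone is given: Full-length recombinant human RUNX1 bound to double-stranded 36-bp genomic probes on a high-density microarray, scored as Alexa488 fluorescence per spot via anti-RUNX1 antibody, median of four replicate spots.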

| Sequence | ETS1 binding intensity [1] | RUNX1 binding intensity [2] | RUNX1 binding intensity [3] | ETS1 binding intensity [4] |
| --- | --- | --- | --- | --- |
| GGTGTGTTCTGGGGAGGAAGTGGGTTTTCAGGTTGT | 3820 | 799 | 1120 | – |
| GCTGTGCCGGCAGGATGTGGTCTTTGGTTTCTGTTT | 5560 | 850 | 3250 | – |
| TGAAGCAGGCGGAAGTGCTGTGGTTTCTGGCGACTG | 4090 | 939 | 2830 | – |
| GCTCCCGGATGTTCTGGGGATCTGCGGCCGCCTGGC | 1300 | 751 | 1320 | – |
| CAGTGAACAGTTTCCTGTTCCTGTGGTTTTGACTTT | 1230 | 1420 | 3980 | – |
| TCCTATATACTTCCGTTTGCCTCGCGGTTTCTTTCT | 1300 | 2730 | 4520 | – |
| CACTTCCTCCTCGGGGGCCTCAGAAAACCACAGGGC | 413 | 1110 | 2790 | – |
| CCATGCACAACAGGATGTGGTTAGACAGTCAAAATT | 6700 | 875 | 11900 | – |
| CCTGCAGCAACAGGATGTGGTTTGAAAGGATGAAAG | 7250 | 778 | 6460 | – |
| GGCCTTCATTACACAGGATGCGGTTGAAATGCATCA | 4110 | 931 | 1630 | – |
| CCCGGGGGCAGGAAATGTCGCCTTACCCACAGCCTT | 2470 | 873 | 1210 | – |
| GACTGGTTTCCTGGTTTTGATGTGGTTTAGAGAAAA | 504 | 1080 | 2170 | – |
| GCTCCGCTTCCGGGAGGCGGGGCTTCTGCGGGTTCC | 698 | 737 | 1710 | – |
| AGGTTCCGGCGAAAGTGACCGAAAGTAACCGCCGGG | 351 | 670 | 967 | – |
| CCTTGCTACAGGATGTTTTGACCACGAGCCCAGGAG | 1440 | 1090 | 1390 | – |
| GCGCGGACAGAGAAAGGATGTGGTATAGCAGAAAGT | 1500 | 727 | 884 | – |
| TAGCCACTAACCGGAAACGTTAAACCACAGCTCCGT | 10100 | 1180 | 7440 | – |
| GTTCTCCTTCCTGTGCCGAGTGTGGTTTGCTATCAA | 580 | 1250 | 2400 | – |
| CAAGTAATCTGCTCAGGAAGTGGTTTGAATAGAGGA | 2540 | 743 | 977 | – |
| GCTAAGAGCAGGAAATGATCTGGGAACCACCATCAC | 2690 | 719 | 918 | – |
| CCGTGGAAGGAAACGCTGCCAACCGCAACAGAAATG | 479 | 1700 | 3550 | – |
| GCCGGCGGCCGGAAGTCTATCCCGCAGAAGCGCAGC | 9360 | 736 | 1900 | – |
| TTGAATATGAAAGGAAGTGGTTAGGTGATGTGTTCT | 2370 | 826 | 1350 | – |
| CACTTCCTATCGCTACATAACAAATTACCACAGACT | 451 | 2490 | 6310 | – |
| TCTGTCGTCCCACTTCCTGCTGCGGTTTCCACCTCG | 3340 | 8620 | 21300 | – |
| GCACTGTAGGCAGGATGTGGGCAGGGGAAACTCAGG | 3720 | 827 | 2870 | – |
| CGCCGAACTTCCGGCAGTAAATTCCGTGGTTTCCCT | 2800 | 911 | 2400 | – |
| CCTAGAACCGGAAGAGAAAGGGGCTGCGGTGCAGCA | – | – | – | 6270 |

From the supplement of paper PMC10681739
